Active and inactive are the calls of the source. How the source made its calls: active means hit-call score of the fitted dose curve at least 0.9, where 1 is the maximum; inactive means score below 0.9.
Key:
[1] = read-out: serum amyloid A (SAA), SAA1 (gene 6288); assay: BSK_CASM3C_SAA: BioMAP Diversity Plus: CASM3C Assay for serum amyloid A (SAA) Biomarker Activity (AID 2283049); settings: primary human coronary artery smooth muscle cells; actives raise or lower the signal;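 further: SAA protein level quantified by ELISA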
[2] = BSK_CASM3C_SRB: Viability Assessment in the BioMAP Diversity Plus: CASM3C Assay (AID 2283050); settings: primary human coronary artery smooth muscle cells
[3] = read-out: Thrombomodulin, THBD (gene 7056); assay: BSK_CASM3C_Thrombomodulin: BioMAP Diversity Plus: CASM3C Assay for Thrombomodulin Biomarker Activity (AID 2283051); settings: primary human coronary artery smooth muscle cells; actives raise or lower the signal;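 further: thrombomodulin protein level measured by ELISA 24 h after dosing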
[4] = read-out: Tissue Factor, F3 (gene 2152); assay: BSK_CASM3C_TissueFactor: BioMAP Diversity Plus: CASM3C Assay for Tissue Factor Biomarker Activity (AID 2283052); settings: primary human coronary artery smooth muscle cells; actives raise or lower the signal;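 further: cell surface tissue factor protein level read by ELISA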
[5] = read-out: Interferon-gamma inducible Protein 10 (IP10), CXCL10 (gene 3627); assay: BSK_hDFCGF_IP10: BioMAP Diversity Plus: hDFCGF Assay for Interferon-gamma inducible Protein 10 (IP10) Biomarker Activity (AID 2283053); settings: primary human foreskin fibroblasts; actives raise or lower the signal
Method in brief: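 Human foreskin fibroblast primary cells (hDFCGF system) were dosed with chemical and assayed at 24 h; IP-10 measured by ELISA. Activity fitted bidirectionally relative to DMSO negative control as baseline.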

[6] = read-out: Urokinase-type plasminogen activator receptor (uPAR), PLAUR (gene 5329); assay: BSK_CASM3C_uPAR: BioMAP Diversity Plus: CASM3C Assay for Urokinase-type plasminogen activator receptor (uPAR) Biomarker Activity (AID 2283054); settings: primary human coronary artery smooth muscle cells; actives raise or lower the signal;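 further: cell-surface uPAR protein level quantified by ELISA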
[7] = read-out: Vascular cell adhesion molecule 1 (VCAM1), VCAM1 (gene 7412); assay: BSK_CASM3C_VCAM1: BioMAP Diversity Plus: CASM3C Assay for Vascular cell adhesion molecule 1 (VCAM1) Biomarker Activity (AID 2283055); settings: primary human coronary artery smooth muscle cells; actives raise or lower the signal;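 further: VCAM-1 protein level quantified by ELISA on the cells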
[8] = read-out: Collagen III, COL3A1 (gene 1281); assay: BSK_hDFCGF_CollagenIII: BioMAP Diversity Plus: hDFCGF Assay for Collagen III Biomarker Activity (AID 2283056); settings: primary human foreskin fibroblasts; actives raise or lower the signal
Method in brief: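 Human foreskin fibroblast primary cultures sampled 24 h after dosing; Collagen III quantified by ELISA. Signal fitted bidirectionally against DMSO baseline.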

[9] = read-out: Epidermal growth factor receptor (EGFR), EGFR (gene 1956); assay: BSK_hDFCGF_EGFR: BioMAP Diversity Plus: hDFCGF Assay for Epidermal growth factor receptor (EGFR) Biomarker Activity (AID 2283057); settings: primary human foreskin fibroblasts; actives raise or lower the signal
Method in brief: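 Primary human foreskin fibroblasts were exposed to compound for 24 h, after which cell-surface EGFR was quantified by ELISA. Activity was fitted bidirectionally against the DMSO negative control as baseline.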

[10] = read-out: Interleukin-8 (IL8), CXCL8 (gene 3576); assay: BSK_hDFCGF_IL8: BioMAP Diversity Plus: hDFCGF Assay for Interleukin-8 (IL8) Biomarker Activity (AID 2283058); settings: primary human foreskin fibroblasts; actives raise or lower the signal
Method in brief: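 Primary human foreskin fibroblasts (hDFCGF system) dosed with chemical; IL-8 measured by ELISA 24 hours later. Bidirectional curve fitting relative to DMSO baseline; cytotoxicity tracked in parallel cultures by SRB total protein staining.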

[11] = BSK_hDFCGF_Proliferation: Cell Proliferation Assessment in the BioMAP Diversity Plus: hDFCGF Assay (AID 2283059); settings: primary human foreskin fibroblasts;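 further: curves fitted for both rise and fall of signal versus DMSO baseline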
Method in brief: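 Sub-confluent human foreskin fibroblast cultures receive test chemical […]. Relative cell number is quantified by sulforhodamine B staining (0.1%, after 10% TCA fixation) at 560 nm, with bidirectional fitting referenced to DMSO.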

[12] = read-out: Macrophage colony-stimulating factor (MCSF), CSF1 (gene 1435); assay: BSK_hDFCGF_MCSF: BioMAP Diversity Plus: hDFCGF Assay for Macrophage colony-stimulating factor (MCSF) Biomarker Activity (AID 2283060); settings: primary human foreskin fibroblasts; actives raise or lower the signal
Method in brief: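 Human foreskin fibroblast primary cultures; M-CSF measured by ELISA 24 hours after chemical dosing. Bidirectional fitting relative to DMSO, with overt cytotoxicity tracked by parallel SRB total-protein staining (0.1% SRB, 10% TCA fixation, 560 nm).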

[13] = BSK_hDFCGF_SRB: Viability Assessment in the BioMAP Diversity Plus: hDFCGF Assay (AID 2283061); settings: primary human foreskin fibroblasts;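 further: cells exposed to compound for 24 h before the read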
Method in brief: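 Human foreskin fibroblasts in 96-well plates were treated 24 h. Total protein was measured by 0.1% SRB staining after 10% TCA fixation, read at 560 nm. Data were fitted bidirectionally against DMSO.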

[14] = read-out: TIMP metallopeptidase inhibitor 1 (TIMP1), TIMP1 (gene 7076); assay: BSK_hDFCGF_TIMP1: BioMAP Diversity Plus: hDFCGF Assay for TIMP metallopeptidase inhibitor 1 (TIMP1) Biomarker Activity (AID 2283062); settings: primary human foreskin fibroblasts; actives raise or lower the signal
Method in brief: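 Human foreskin fibroblast primary cultures dosed for 24 h; secreted/surface TIMP-1 quantified by ELISA. Bidirectional curve fitting against DMSO baseline; cytotoxicity tracked in parallel cultures by SRB total-protein staining.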

[15] = read-out: Monokine induced gamma interferon (MIG), CXCL9 (gene 4283); assay: BSK_hDFCGF_MIG: BioMAP Diversity Plus: hDFCGF Assay for Monokine induced gamma interferon (MIG) Biomarker Activity (AID 2283063); settings: primary human foreskin fibroblasts; actives raise or lower the signal
Method in brief: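 MIG/CXCL9 measured by ELISA 24 h after dosing primary human skin fibroblasts. Activity fitted in both directions against DMSO controls. Cytotoxicity was checked in parallel cultures by SRB staining read at 560 nm.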

[16] = read-out: Matrix Metallopeptidase 1 (MMP1), MMP1 (gene 4312); assay: BSK_hDFCGF_MMP1: BioMAP Diversity Plus: hDFCGF Assay for Matrix Metallopeptidase 1 (MMP1) Biomarker Activity (AID 2283064); settings: primary human foreskin fibroblasts; actives raise or lower the signal
Method in brief: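 Primary human foreskin fibroblasts exposed to chemicals for 24 h; MMP1 measured by ELISA. Cytotoxicity tracked by SRB staining in parallel cultures; bidirectional fit relative to DMSO.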

[17] = read-out: Vascular cell adhesion molecule 1 (VCAM1), VCAM1 (gene 7412); assay: BSK_hDFCGF_VCAM1: BioMAP Diversity Plus: hDFCGF Assay for Vascular cell adhesion molecule 1 (VCAM1) Biomarker Activity (AID 2283065); settings: primary human foreskin fibroblasts; actives raise or lower the signal;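 on AC50: VCAM-1 protein level quantified by ELISA after 24 h chemical exposure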
Method in brief: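 Human foreskin fibroblast primary cells dosed with chemical, VCAM-1 measured by ELISA at 24 h. Bidirectional curve fitting relative to DMSO as negative control/baseline.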

[18] = read-out: Plasminogen activator inhibitor-1 (PAI1), SERPINE1 (gene 5054); assay: BSK_hDFCGF_PAI1: BioMAP Diversity Plus: hDFCGF Assay for Plasminogen activator inhibitor-1 (PAI1) Biomarker Activity (AID 2283066); settings: primary human foreskin fibroblasts; actives raise or lower the signal
Method in brief: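 Human foreskin fibroblasts in the hDFCGF system were dosed with compound for 24 h; PAI-1 was quantified by ELISA. Bidirectional curve fitting used DMSO as negative control and baseline.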

[19] = read-out: Intercellular Adhesion Molecule 1 (ICAM1), ICAM1 (gene 3383); assay: BSK_KF3CT_ICAM1: BioMAP Diversity Plus: KF3CT Assay for Intercellular Adhesion Molecule 1 (ICAM1) Biomarker Activity (AID 2283067); settings: primary human keratinocytes with fibroblasts; actives raise or lower the signal
Method in brief: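 Human keratinocyte–foreskin fibroblast co-culture was treated for 24 h. Cell-surface ICAM-1 was quantified by ELISA, fitted bidirectionally relative to DMSO. Cytotoxicity was checked in parallel cultures by SRB total-protein staining.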

[20] = read-out: Interferon-gamma inducible Protein 10 (IP10), CXCL10 (gene 3627); assay: BSK_KF3CT_IP10: BioMAP Diversity Plus: KF3CT Assay for Interferon-gamma inducible Protein 10 (IP10) Biomarker Activity (AID 2283068); settings: primary human keratinocytes with fibroblasts; actives raise or lower the signal
Method in brief: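 ELISA read-out of IP-10 after 24 h chemical dosing of human skin primary co-culture (keratinocytes, foreskin fibroblasts). Gain or loss of signal relative to DMSO, bidirectional curve fit.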

Measured: AC50

CCOP(=O)(OCC)Oc1cc(C)nc(C(C)C)n1
active: [8] 31.7 µM | [11] 25.9 µM | [12] 34.3 µM | [14] 14.9 µM | [16] 20 µM | [18] 7.42 µM
inactive: all other assays above

CNC(=O)ON=C(C)SC
inactive: all assays above

CCOP(=S)(OCC)SCCSCC
active: [17] 36.9 µM | [20] 37 µM
not listed: [5]
inactive: all other assays above

Cc1nn(-c2cc(NS(C)(=O)=O)c(Cl)cc2Cl)c(=O)n1C(F)F
inactive: all assays above

CCOP(=O)(SC(C)CC)N1CCSC1=O (stereo not drawn)
active: [20] 0.704 µM
inactive: all other assays above

CCOP(=S)(OCC)Oc1ccc2c(C)c(Cl)c(=O)oc2c1
active: [5] 27.9 µM | [8] 20 µM | [12] 13.6 µM | [16] 5.06 µM | [17] 31.3 µM
not listed: [11]
inactive: all other assays above

CC(=NC#N)N(C)Cc1ccc(Cl)nc1
inactive: all assays above

CCCSP(=O)(OCC)SCCC
inactive: all assays above

O=c1ccc(=O)[nH][nH]1
inactive: all assays above

C[Si](Cn1cncn1)(c1ccc(F)cc1)c1ccc(F)cc1
active: [3] 7.8 µM
inactive: all other assays above

CCCSP(=O)(OCC)Oc1ccc(Br)cc1Cl (stereo not drawn)
active: [3] 11.5 µM | [5] 20 µM | [8] 20 µM | [11] 31.7 µM | [12] 17.4 µM | [17] 27.7 µM
inactive: all other assays above

CCNc1nc(Cl)nc(NC(C)(C)C#N)n1
active: [3] 3.97 µM | [6] 30.8 µM | [11] 12.2 µM | [18] 10.6 µM
inactive: all other assays above

CC[C@H](C)[C@H]1O[C@]2(C=C[C@@H]1C)C[C@@H]1C[C@@H](C/C=C(\C)[C@@H](O[C@H]3C[C@H](OC)[C@@H](O[C@H]4C[C@H](OC)[C@@H](NC)[C@H](C)O4)[C@H](C)O3)[C@@H](C)/C=C/C=C3\CO[C@@H]4[C@H](O)C(C)=C[C@@H](C(=O)O1)[C@]34O)O2
inactive: [3] | [4]
active: [1] 9.71 µM | [2] 11.6 µM | [5] 4.28 µM | [6] 12.3 µM | [7] 12 µM | [8] 5.53 µM | [9] 11.7 µM | [10] 6.99 µM | [11] 1.43 µM | [12] 2.85 µM | [13] 3.85 µM | [14] 4.4 µM | [15] 5.27 µM | [16] 6.78 µM | [17] 4.8 µM | [18] 2.08 µM | [19] 9.03 µM | [20] 8.17 µM

Source: PubChem BioAssay (EPA / NIEHS)
